Results published in PubChem BioAssay (NCI).
This is part of a sample that, as a whole, favours compounds with a hit. Of some 79,000 tested, about 15% had one in any assay. Rule as the data show it: active = growth inhibition above about 70%; inactive = the rest.

Key:
[1] = NCI Yeast Anticancer Drug Screen. Data for the rad50 strain (AID 155);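 also: 0% = growth of vehicle-only cultures of the same strain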; conditions: S. cerevisiae rad50 strain growth inhibition; at 50.0 µM; active compounds read high
Method in brief: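 Growth of the mutant yeast was measured after compound exposure and referenced to vehicle-treated cultures.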

[2] = NCI Yeast Anticancer Drug Screen. Data for the mec2-1 strain (AID 157); conditions: S. cerevisiae mec2-1 strain, at 50.0 µM, active compounds read high
Method in brief: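 Vehicle-treated cultures served as reference for growth inhibition of compound-exposed mec2-1 yeast.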

[3] = NCI Yeast Anticancer Drug Screen. Data for the sgs1 mgt1 strain (AID 161);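 also: 0% = growth of cultures given vehicle only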; conditions: S. cerevisiae sgs1 mgt1 strain, at 50.0 µM, active compounds read high
Method in brief: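 Mutant yeast exposed to compound; growth scored against vehicle-only wells.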

[4] = NCI Yeast Anticancer Drug Screen. Data for the cln2 rad14 strain (AID 165);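 also: 0% = growth equal to vehicle treated cultures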; conditions: S. cerevisiae cln2 rad14 strain, at 50.0 µM, active compounds read high
Method in brief: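 Each compound was tested on cln2 rad14 yeast. Inhibition of growth was calculated against vehicle-exposed controls.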

[5] = NCI Yeast Anticancer Drug Screen. Data for the bub3 strain (AID 167); conditions: S. cerevisiae bub3 mutant strain, at 50.0 µM, active compounds read high
Method in brief: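 Whole-cell yeast assay. The mutant strain was incubated with compounds, and growth inhibition was determined by comparison with vehicle-treated cells.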

[6] = NCI Yeast Anticancer Drug Screen. Data for the mlh1 rad18 strain (AID 175); conditions: S. cerevisiae mlh1 rad18 strain growth inhibition; at 50.0 µM; active compounds read high
Method in brief: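 Vehicle-treated cultures served as the reference for growth inhibition in a yeast strain carrying DNA damage repair alterations exposed to each compound.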

Measured: growth inhibition

CN1CCN(CCCO)CC1
inactive: [1] -15.2% | [2] 3.3% | [3] -8.85% | [4] -16.4% | [5] 5.05% | [6] -0.25%

COC(=O)c1ccc(NC(C)=O)c([N+](=O)[O-])c1
inactive: [1] 3.35% | [2] -7.7% | [3] -11.4% | [4] -21.9% | [5] -26.1% | [6] 16.4%

CCOC(=O)CCCCCSc1n[nH]c(=O)[nH]c1=O
inactive: [1] -7.5% | [2] -11% | [3] -21.9% | [4] 5.75% | [5] 6.15% | [6] -4.2%

Brc1cnc2nc(Cc3ccccc3)[nH]c2c1
inactive: [1] 5.05% | [2] 7.7% | [3] 17.3% | [4] -52.3% | [5] 27% | [6] 2.9%

COc1ccc(OC(=O)Nc2cccc(C(C)=O)c2)cc1
inactive: [1] 8.35% | [2] 42.3% | [3] 9.9% | [4] 1.8% | [5] 22.1% | [6] 3.15%

CC(C)(C)NC(=O)NCCCCCCNC(=O)NC(C)(C)C
inactive: [1] -15.5% | [2] -13.9% | [3] -7.45% | [4] -27.9% | [5] 8.05% | [6] -7.9%

CCN(CC)CC(O)CO (configuration not stated)
inactive: [1] -4.55% | [2] -16.6% | [3] -17.1% | [4] 5.9% | [5] 2% | [6] 1.35%

CCCCCCCCS(=O)(=O)NC
inactive: [1] 0.95% | [2] -9.8% | [3] -8.75% | [4] -10% | [5] 16.4% | [6] 5.7%

NC(=O)c1cn(C2OC(CO)C(O)C2O)c2nc(N)nc(N)c2c1=O (configuration not stated)
inactive: [1] 19% | [2] 19.4% | [3] 14.3% | [4] 3.9% | [5] 23.1% | [6] 45.1%

O=C1OCC2C(=O)N3Cc4cc5ccccc5nc4C3CC12 (configuration not stated)
inactive: [1] 11.9% | [2] 10.2% | [3] -2.5% | [4] 8.85% | [5] -15.8% | [6] 9.55%

CSc1n[n+]2c(s1)SCCC2
inactive: [1] -19.8% | [2] -27.2% | [3] 0.05% | [4] 5.45% | [5] -8.7% | [6] 0.05%

Cc1cc2oc(=O)[nH]c(=S)c2c(C)c1C
inactive: [1] -47.7% | [2] -19.2% | [3] -35.2% | [4] 2.45% | [5] -59.5% | [6] -36.6%

COC(=O)CC1(O)C=CCCC1c1ccccc1 (configuration not stated)
inactive: [1] -23.2% | [2] -7.6% | [3] 2.35% | [4] 0.3% | [5] -7.5% | [6] -35%

O=C1C(Cc2ccc(O)cc2)NC(=S)N1c1ccccc1 (configuration not stated)
inactive: [1] 0.6% | [2] -9.85% | [3] 24.9% | [4] -2.75% | [5] 20% | [6] -19.8%

CCOC(=O)CCC(=O)Oc1cccc2c1C(=O)c1c(OC(=O)CCC(=O)OCC)cccc1C2=O
inactive: [1] 40.5% | [2] 37% | [3] 9.8% | [4] 17.2% | [5] 6.45% | [6] 47.7%

CSc1nc2c(N)nc(N)nc2nc1C
inactive: [1] 5.9% | [2] 0.2% | [3] 0.75% | [4] -31.6% | [5] -16.7% | [6] 11.5%

Clc1ccccc1C(Cl)c1ccccc1 (configuration not stated)
inactive: [1] 3.3% | [2] -14.2% | [3] -5.95% | [4] -21.6% | [5] -10.7% | [6] -6.25%

Cc1ccc2c(c1)C(O)(CC(=O)c1ccccc1)C(=O)N2 (configuration not stated)
inactive: [1] 35.4% | [2] 0.55% | [3] 7% | [4] -47.9% | [5] -6.6% | [6] 1.35%

Cc1c(C)c(CN)c(C)c(C)c1CN
inactive: [1] -30.5% | [2] -47% | [3] -16.6% | [4] -24.2% | [5] -43.4% | [6] -31.7%

CC1(C)CC(C#N)CC(C)(C)N1O
inactive: [1] 1.9% | [2] -0.75% | [3] 0.5% | [4] -20.9% | [5] -4.8% | [6] -0.95%

COC1CCCC2CC3=C(CCCC3)OC21 (configuration not stated)
inactive: [1] -6.45% | [2] 3.5% | [3] 5.1% | [4] -101% | [5] -14% | [6] -13.5%

O=c1oc2ccc(Cl)cc2c(OCCO)c1Cl
inactive: [1] -5.2% | [2] 4.55% | [3] -4.45% | [4] -0.5% | [5] -5.95% | [6] -1.15%

Cc1c(-c2ccccc2)c(=O)oc2ccc(Cl)cc12
inactive: [1] -34% | [2] -8.5% | [3] 1.1% | [4] -9.85% | [5] -14.9% | [6] -15.2%

Cc1ncc(-c2ccccc2)o1
inactive: [1] -20.2% | [2] -21.2% | [3] -1.75% | [4] -7% | [5] -19.9% | [6] -15.7%

Oc1ccc(-c2cc(-c3cc(-c4ccc(O)cc4)no3)on2)cc1
inactive: [1] -1.95% | [2] -3.5% | [3] -10.8% | [4] -11.7% | [5] -32.3% | [6] -7.1%

CC1SC2=NC3=C(c4ccccc4C3=O)C(c3ccc(Br)cc3)N2C1=O (configuration not stated)
inactive: [1] -37.5% | [2] -15.9% | [3] -36.3% | [4] -15.8% | [5] -37% | [6] -32.8%

CCOC(OCC)n1ncnc1NC(=S)NCc1ccccc1
inactive: [1] -15.4% | [2] -23.6% | [3] 3.75% | [4] -2.7% | [5] -5.85% | [6] -11.2%

CC(=O)c1cc([N+](=O)[O-])c[nH]1
inactive: [1] 9.05% | [2] 1.45% | [3] 1.1% | [4] -19.1% | [5] 9.25% | [6] 0.5%

S=c1nc[nH]c2c1ncn2C1CCCC1
inactive: [1] -2.25% | [2] -4.75% | [3] -4.55% | [4] -14.9% | [5] -0.3% | [6] -3.1%

CCOC(=O)c1ncn(C2OC(CO)C(O)C2O)c1N (configuration not stated)
inactive: [1] 19.5% | [2] 1.6% | [3] 31.4% | [4] 12.3% | [5] 14.2% | [6] 25.2%

O=S(=O)(O)c1cccc2c(O)cccc12
inactive: [1] -7.9% | [2] -2.9% | [3] 5.65% | [4] 34.9% | [5] 5.35% | [6] -32%

O=C(c1ccccc1)C(N=Nc1ccccc1)(c1ccccc1)c1ccccc1
inactive: [1] 4.15% | [2] -6% | [3] -1.8% | [4] -7.05% | [5] -0.85% | [6] 21.6%

COC(=O)c1nnn(-c2cccc(Cl)c2)c1C(=O)c1ccc(Cl)c(Cl)c1
inactive: [1] -6.55% | [2] 5.55% | [3] 7.5% | [4] -5.25% | [5] -8.9% | [6] 11.8%

CCOc1ccc(CCC(=O)O)cc1
inactive: [1] 3.55% | [2] -9% | [3] -1.65% | [4] 2.8% | [5] -6.1% | [6] 12.1%

C=C(CCl)CCl
inactive: [1] 42.4% | [2] 12.2% | [3] 39.1% | [4] 12.5% | [5] 46.3% | [6] 36.5%

COc1ccc(-n2c(C)nc3c(cnn3C3OC(CO)C(O)C3O)c2=O)cc1 (configuration not stated)
inactive: [1] 16.2% | [2] -5.6% | [3] -15.1% | [4] -4.15% | [5] -1.9% | [6] 11.2%

CCCCC(CCCC)c1ccccn1
inactive: [1] -15.1% | [2] -10.9% | [3] 8.15% | [4] -18.2% | [5] 8.85% | [6] -14.4%

N#Cc1ccc(/C=N\NC(=O)CCSCCC(=O)N/N=C/c2ccc(C#N)cc2)cc1
inactive: [1] 13.2% | [2] 24.9% | [3] 7.65% | [4] 18.4% | [5] 13.1% | [6] 7.45%

O=C(Cc1ccccc1)NN1C(=O)/C(=C\c2cccc([N+](=O)[O-])c2)SC1=Nc1ccccc1
inactive: [1] -2.7% | [2] -15.2% | [3] 9.95% | [4] 17.1% | [5] -14.8% | [6] 0.85%

COC(=O)CC1=NNC(=O)C1
inactive: [1] -11.7% | [2] -15.1% | [3] -14% | [4] -18.1% | [5] -7.35% | [6] -19.8%

Nn1nc2ccccc2n1
inactive: [1] -0.15% | [2] 0.2% | [3] -11.1% | [4] 1.6% | [5] 0.75% | [6] 1.45%

COc1ccc(N2C(=O)C3c4[nH]c5ccccc5c4C4CCCCCCC4C3C2=O)cc1 (configuration not stated)
inactive: [1] 50.1% | [2] 25.9% | [3] 22.6% | [4] -8.9% | [5] 11.9% | [6] 28.6%
